Experimental data reported in PubChem BioAssay AID485364 (National Center for Advancing Translational Sciences (NCATS), 2010).
Hit rate of the full screen: of about 360,000 compounds, about 11,000 (3.1%) were called active. Entries that show only a call come without a potency. About 4% were inconclusive and are not listed. Calls follow the shape of the dose curve; as a rule, active = well fitted inhibition curve with a large enough effect; inconclusive = small, poorly fitted or top-dose-only effect; inactive = no such curve, though single readings can be large or run the other way. This excerpt belongs to a sample that is enriched for actives.

The compounds below were run against Schistosoma mansoni thioredoxin glutathione reductase (TGR) (UniProt Q962Y6) (assay: qHTS Assay for the Inhibitors of Schistosoma Mansoni Peroxiredoxins). Details: purified TGR, DTNB reduction, TNB absorbance 405 nm; series mostly up to 114 µM.
How it was run: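 First, TGR (20 nM dispensed) and NADPH were mixed with compound. Second, a 15 min room-temperature incubation followed. Third, further NADPH and then DTNB were added to start the reaction. Finally, TNB absorbance was monitored kinetically.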
Also: nearly all actives have a fitted effect of over 60% in size.
Potency is read from the fitted curve at half-maximal effect.

How did the Potency turn out when `Cc1ccc(NC(=O)c2ccc3[nH]c(C)cc(=O)c3c2)c(C)c1` was run?
Its Potency is “inactive”.

Which Potency does the source give for `COc1ccc(-c2nc3ccccc3o2)cc1NC(=O)c1cc([N+](=O)[O-])ccc1N1CCOCC1` here?
Its Potency is “inactive”.

For `COc1ccccc1/C=C/C1=NC(=C\N(C)C)/C(=O)O1`, which Potency is on record?
Its Potency is “inactive”.

How did the Potency turn out when `COc1ccc(CN(C)C(=O)c2cc(-c3ccc(C)cc3C)nc3ccccc23)c(OC)c1OC` was run?
The Potency was “inactive”.

With `C/C(CCC(=O)OC[C@H]1O[C@H](C#Cc2ccccc2)C=C[C@@H]1Oc1ccc(C)cc1)=N\OC[C@@H](O)[C@H]1O[C@@H]2OC(C)(C)O[C@@H]2[C@H]1O` as the compound, how does the Potency read?
Its Potency is 2.51 µM (active).

`O=C(CSc1nnc(-c2c[nH]c3ccccc23)o1)c1ccccc1` was tested. Which Potency did it give?
The Potency was “inactive”.

With `CCc1ccc(Nc2ncc3c(n2)CC(c2ccco2)CC3=O)cc1` (stereo unspecified) as the compound, how does the Potency read?
Its Potency is 39.8 µM (active).

For `O=C(NNC(=O)c1ccc(-n2cncn2)c([N+](=O)[O-])c1)c1ccccc1`, which Potency is on record?
Its Potency is “inactive”.

For `Cc1c(Cl)cccc1NC(=O)Cn1cc(C(=O)c2cccs2)c2ccccc21`, which Potency is on record?
The Potency was “inactive”.

How did the Potency turn out when `Cc1c(NC(=O)Nc2cccc([N+](=O)[O-])c2)c(=O)n(-c2ccccc2)n1C` was run?
Its Potency is “inactive”.

`COc1ccc(/C=C(\C#N)C(=O)OCC(=O)N(C)C2CCS(=O)(=O)C2)cc1` (stereo unspecified) was tested. Which Potency did it give?
Its Potency is “inactive”.

`CCOc1ccc(-c2nc(C)sc2CC(=O)O)cc1` was tested. Which Potency did it give?
The Potency was “inactive”.

How did the Potency turn out when `COc1ccc(NS(=O)(=O)c2ccc(NC(=S)NC(=O)CC(C)C)cc2)cc1` was run?
The Potency was “inactive”.

`CCOC(=O)c1ccc(N2C(=O)c3[nH]nc(-c4ccccc4)c3C2c2ccc(C(C)C)cc2)cc1` (stereo unspecified) was tested. Which Potency did it give?
The Potency was “inactive”.

How did the Potency turn out when `Cc1cnc(C(=O)OCC(=O)Nc2ccc(Cl)cc2Cl)cn1` was run?
The Potency was “inactive”.

With `N#Cc1ccc(-c2cccs2)nc1SCc1ccc(Br)cc1` as the compound, how does the Potency read?
Its Potency is “inactive”.

How did the Potency turn out when `O=C(Nc1ccc(Br)cc1)c1cc2nc(-c3ccccc3)cc(-c3ccccc3)n2n1` was run?
The Potency was “inactive”.

With `O=C(NCc1ccco1)/C(=C/c1ccco1)NC(=O)c1ccccc1` as the compound, how does the Potency read?
The Potency was 39.8 µM (active).

How did the Potency turn out when `COc1ccc(N2C(=O)/C(=C/c3ccco3)C(=O)NC2=S)cc1` was run?
Its Potency is 14.1 µM (active).

How did the Potency turn out when `COC(=O)C1=C(c2ccc(F)cc2OCc2ccccc2)C[C@@H]2CC[C@H]1N2C(=O)NCc1ccc(OC)c(OC)c1` was run?
Its Potency is “inactive”.

For `COc1ccccc1C(=O)NN1C(=O)C2C3C=CC(O3)C2C1=O` (stereo unspecified), which Potency is on record?
Its Potency is 17.8 µM (active).

For `CCn1c(O)c(N=NC(=O)c2cccc(S(=O)(=O)N3CCCCC3)c2)c2ccccc21`, which Potency is on record?
The Potency was “inactive”.

How did the Potency turn out when `COc1ccccc1C(=O)NCCC(=O)NN1C(=O)NC2(CCCCC2)C1=O` was run?
Its Potency is “inactive”.

How did the Potency turn out when `Cc1cc2c(cc3c(SCc4cccc(Cl)c4)nnc(C)n32)o1` was run?
Its Potency is “inactive”.

How did the Potency turn out when `Cc1oc2ncnc(N3CCCCC3)c2c1C(=O)N1CCN(c2cccc(Cl)c2)CC1` was run?
Its Potency is “inactive”.

`COc1cccc(NC(=O)N2CCCC2C(=O)NC2CCCCC2)c1` (stereo unspecified) was tested. Which Potency did it give?
The Potency was “inactive”.

With `COc1ccccc1CNC(=O)C(=O)NCC(c1cccs1)S(=O)(=O)c1cccs1` (stereo unspecified) as the compound, how does the Potency read?
The Potency was 25.1 µM (active).

How did the Potency turn out when `COc1ccc(CCNC(=O)CCc2c(C)nc3c(c(C)nn3-c3ccc(C)c(C)c3)c2C)c(OC)c1OC` was run?
Its Potency is “inactive”.

With `COc1ccc(CC(=O)N2CC(=O)Nc3ccc(Br)cc3C2c2ccc(F)cc2)cc1OC` (stereo unspecified) as the compound, how does the Potency read?
The Potency was “inactive”.

For `CC(C)Cn1c(=O)c2ccccc2n2c(-c3cccc(Cl)c3)nnc12`, which Potency is on record?
The Potency was “inactive”.

`Cc1cccc(N(C)C(=O)CS(=O)(=O)c2cccc3nsnc23)c1` was tested. Which Potency did it give?
Its Potency is “inactive”.

With `CCOC(=O)c1cc(C)nc(S(C)(=O)=O)c1C#N` as the compound, how does the Potency read?
The Potency was 35.5 µM (active).

Which Potency does the source give for `CCCn1ccc2c(OCC(=O)NCc3ccc(F)cc3)cccc2c1=O` here?
Its Potency is “inactive”.

Which Potency does the source give for `CCOC(=O)C1(C)NC(c2ccco2)C2C(=O)N(c3ccccc3)C(=O)C21` (stereo unspecified) here?
Its Potency is “inactive”.

Which Potency does the source give for `Cc1ccc(CNC(=O)c2c(O)nc3c(C)cccn3c2=O)cc1` here?
Its Potency is “inactive”.

With `Cn1c(-c2ccc(F)cc2)cnc1SCC(=O)NCc1ccco1` as the compound, how does the Potency read?
Its Potency is 31.6 µM (active).

`COc1ccc(-c2nc(CS(=O)CC(=O)NCc3cccnc3)c(C)o2)cc1OC` (stereo unspecified) was tested. Which Potency did it give?
The Potency was “inactive”.

With `CCN(CC)C(CNC(=O)CSc1nnnn1-c1cccc(F)c1)c1ccco1` (stereo unspecified) as the compound, how does the Potency read?
The Potency was “inactive”.

`Cc1cccn2c(=O)c3cc(C#N)c(=O)n(CCCN4CCOCC4)c3nc12` was tested. Which Potency did it give?
The Potency was 25.1 µM (active).

`Cc1nc2ccc(S(=O)(=O)N(CC(=O)Nc3ccc(F)cc3)Cc3ccccc3)cc2s1` was tested. Which Potency did it give?
Its Potency is “inactive”.

`O=C(CSc1nnc(-c2ccco2)n1CC1CCCO1)c1ccccc1` (stereo unspecified) was tested. Which Potency did it give?
The Potency was 25.1 µM (active).

`N#Cc1nc(/C=C/c2ccc(F)cc2)oc1NC1CCCCC1` was tested. Which Potency did it give?
The Potency was “inactive”.

With `Cc1oc(-c2ccccc2F)nc1CS(=O)CC(=O)NCCN1CCCCC1C` (stereo unspecified) as the compound, how does the Potency read?
Its Potency is “inactive”.

`Cc1ccc(NC(=O)/C(=C\c2ccccc2)NC(=O)c2ccco2)cc1` was tested. Which Potency did it give?
Its Potency is “inactive”.

Which Potency does the source give for `CCc1cccc(-n2nnc(-c3nsc(NC(=O)c4ccc(C)cc4)n3)c2C)c1` here?
The Potency was “inactive”.

For `CC(/C=N/NC(=O)c1cc(-c2ccc3ccccc3c2)n[nH]1)=C\c1ccco1`, which Potency is on record?
The Potency was “inactive”.

`O=C(Nc1ccccc1Cl)N1CCC(CN2CCCCC2)CC1` was tested. Which Potency did it give?
The Potency was “inactive”.

How did the Potency turn out when `CCn1c(CNC(=O)c2ccc(OC)c(OC)c2)nnc1SCC(=O)Nc1ccccc1` was run?
The Potency was “inactive”.

How did the Potency turn out when `Cc1nc2c(-c3ccc(F)cc3)c(C)nn2c(C)c1CCC(=O)NCc1ccco1` was run?
Its Potency is “inactive”.

How did the Potency turn out when `CCOC(=O)c1ccc(COC(=O)CCc2nc(-c3ccccc3)c(-c3ccccc3)o2)cc1` was run?
The Potency was “inactive”.

With `COc1cc2c(=O)c(S(=O)(=O)c3ccc(C(C)C)cc3)cn(Cc3ccccc3C)c2cc1OC` as the compound, how does the Potency read?
Its Potency is “inactive”.

Which Potency does the source give for `O=C(NC1CCCCC1)C1c2ccccc2C(=O)N1Cc1ccco1` (stereo unspecified) here?
The Potency was 39.8 µM (active).

Which Potency does the source give for `O=C(/C=C/c1ccc([N+](=O)[O-])o1)NNC(=O)c1ccc(F)cc1` here?
The Potency was 11.2 µM (active).

`O=C(O)CSc1ccc(S(=O)(=O)N2CCCC2)cn1` was tested. Which Potency did it give?
The Potency was 50.1 µM (active).

Which Potency does the source give for `O=C(NCCc1ccccc1)C(=O)NCC(c1ccco1)S(=O)(=O)c1ccccc1` (stereo unspecified) here?
Its Potency is “inactive”.

How did the Potency turn out when `CCCCCCn1nnc2sc(-c3ccccc3)cc2c1=O` was run?
Its Potency is “inactive”.

How did the Potency turn out when `COc1ccccc1C1=Nc2cccc3cccc(c23)N1` was run?
Its Potency is “inactive”.

How did the Potency turn out when `Cn1c(C(=O)N2CCC(C(N)=O)CC2)cc2c(=O)n(C)c3ccccc3c21` was run?
The Potency was “inactive”.

For `COc1cc(C2C(C(=O)c3ccco3)=C(O)C(=O)N2c2cc(C)on2)ccc1OCc1ccccc1` (stereo unspecified), which Potency is on record?
Its Potency is “inactive”.

For `CNc1nnc(-c2ccco2)s1`, which Potency is on record?
Its Potency is “inactive”.

`Nc1c(N(Cc2ccco2)C(=O)c2cccc(F)c2)c(=O)[nH]c(=O)n1Cc1ccccc1` was tested. Which Potency did it give?
The Potency was “inactive”.

For `Cc1cccc(C(=O)Nc2nnc(Cc3c[nH]c4ccccc34)s2)c1`, which Potency is on record?
The Potency was “inactive”.

`CCC(C)c1ccc2oc(-c3ccc(NC(=O)c4cc5ccccc5o4)cc3)nc2c1` (stereo unspecified) was tested. Which Potency did it give?
The Potency was “inactive”.

How did the Potency turn out when `CC(=O)CCS(=O)(=O)c1ccc(C)c(C)c1` was run?
The Potency was 50.1 µM (active).

`Cc1ccc2nc(SCC(=O)Nc3cccc4ccccc34)nc(=O)n2c1` was tested. Which Potency did it give?
The Potency was “inactive”.

With `O=C(NCC(c1ccco1)S(=O)(=O)c1cccs1)c1ccc(F)cc1` (stereo unspecified) as the compound, how does the Potency read?
The Potency was 7.08 µM (active).
